“And” between values parts separate entries of the source, which are not always exact repeats. Identical values can stand only once. Records with an inconclusive call do not appear. Entries that show only a call come without a potency. More than one record can exist for a structure, and the calls need not agree. The source made the active and inactive calls. Unless noted, calls follow the shape of the dose curve; as a rule, active = well fitted curve in the direction sought with a large enough effect in the repeat runs; inconclusive = weak or mixed curves; inactive = no such curve, though single readings can be large; an effect the other way counts as inactive or inconclusive.
Legend:
[1] = A CellTox Green Cytotoxicity Assay to monitor cytotoxicity in HEK293 cells - 32 hour (AID 1224881); also: nearly all actives have a fitted effect of over 40% in size; also: potency is read from the fitted curve at half-maximal effect
How it was run: (§1)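 Fluorescence from a DNA-binding dye excluded by viable cells was measured repeatedly in the same HEK293 wells (600 cells/well) during continuous compound exposure at 37 C. Each assay gives one read point: 0, 8, 16, 24, 32 or 40 h.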

[2] = A CellTox Green Cytotoxicity Assay to monitor cytotoxicity in HepG2 cells - 0 hour (AID 1224882); also: nearly all actives have a fitted effect of over 35% in size
How it was run: (§2)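 Real-time cytotoxicity: fluorescence of a cell-impermeant cyanine dye binding DNA of dead HepG2 cells, measured repeatedly (0–40 h) during compound exposure at 37 C. Cells seeded 600/well with reagent, dosed after 5 h.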

[3] = A CellTox Green Cytotoxicity Assay to monitor cytotoxicity in HepG2 cells - 32 hour (AID 1224883); also: nearly all actives have a fitted effect of over 50% in size; also: potency is read from the fitted curve at half-maximal effect
How it was run: as §2

[4] = A CellTox Green Cytotoxicity Assay to monitor cytotoxicity in HEK293 cells - 8 hour (AID 1224884); also: nearly all actives have a fitted effect of over 35% in size; also: potency is read from the fitted curve at half-maximal effect
How it was run: as §1

[5] = qHTS RealTime-Glo MT Cell Viability Assay in HepG2 cells - 16 hour (AID 1224885); also: nearly all actives have a fitted effect of over 50% in size; also: potency is read from the fitted curve at half-maximal effect
How it was run: (§3)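 Tox21 10K library screened in qHTS format on HepG2 cells carrying RealTime-Glo reagents. Compounds were added after a 5 h preincubation, and the luminescent signal from continuous culture was measured repeatedly during 40 h treatment.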

[6] = qHTS RealTime-Glo MT Cell Viability Assay in HEK293 cells - 8 hour (AID 1224887); also: nearly all actives have a fitted effect of over 50% in size; also: potency is read from the fitted curve at half-maximal effect
How it was run: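 Luminescence, which tracks viable cell number through reduction of the prosubstrate to a NanoLuc substrate, was read over continuous 37 C culture. Cells (600/well) were premixed with reagent and rested 5 h before 23 nL of compound in DMSO was pinned.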

[7] = A CellTox Green Cytotoxicity Assay to monitor cytotoxicity in HEK293 cells - 16 hour (AID 1224888); also: nearly all actives have a fitted effect of over 35% in size; also: potency is read from the fitted curve at half-maximal effect
How it was run: as §1

[8] = qHTS RealTime-Glo MT Cell Viability Assay in HepG2 cells - 0 hour (AID 1224889); also: nearly all actives have a fitted effect of over 50% in size
How it was run: as §3

[9] = A CellTox Green Cytotoxicity Assay to monitor cytotoxicity in HepG2 cells - 8 hour (AID 1224890); also: nearly all actives have a fitted effect of over 45% in size; also: potency is read from the fitted curve at half-maximal effect
How it was run: as §2

[10] = qHTS assay to identify small molecule antagonists of the estrogen receptor alpha (ER-alpha) signaling pathway using the BG1 cell line in the presence of 0.1 nM 17-beta-estradiol - cell viability counter screen (AID 1259241); also: nearly all actives have a fitted effect of over 40% in size; also: potency is read from the fitted curve at half-maximal effect
How it was run: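 Cells were plated and left 24 hr, compounds in DMSO were pinned in, 17beta-estradiol was added to 0.1 nM final, and after 22 hr CellTiter-Fluor reagent was added for 30 min before fluorescence was read.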

[11] = qHTS assay to identify small molecule antagonists of the androgen receptor (AR) signaling pathway using the MDA cell line in the presence of 0.5 nM R1881 - cell viability counter screen (AID 1259242); also: nearly all actives have a fitted effect of over 45% in size; also: potency is read from the fitted curve at half-maximal effect
How it was run: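 Live-cell protease activity was measured by CellTiter-Fluor fluorescence after 30 min. Before that, MDA-kb2 MMTV-luciferase cells had 16 hr at 37C without CO2, exposed to test compounds and 0.5 nM R1881 final.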

[12] = molecular target: Estrogen receptor (Homo sapiens) (UniProt P03372); test: qHTS assay to identify small molecule antagonists of the estrogen receptor alpha (ER-alpha) signaling pathway using the BG1 cell line in the presence of 0.1 nM 17-beta-estradiol (AID 1259244); also: nearly all actives have a fitted effect of over 50% in size; also: potency is read from the fitted curve at half-maximal effect
How it was run: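 Luciferase luminescence (ONE-Glo, 30 min at room temperature) was read after 22 hr at 37C exposure to compounds plus 17beta-estradiol at 0.1 nM final. Cells were VM7Luc4E2 with endogenous ER-alpha and an ERE-driven luciferase, pre-cultured 5 days in hormone-depleted medium.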

[13] = qHTS assay to identify small molecule HDAC inhibitors (AID 1259364); also: top concentration of the series differs between compounds; nearly all actives have a fitted effect of over 45% in size
How it was run: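 Luminescence read after 30 min room-temperature HDAC-Glo incubation measures cellular class I/II HDAC activity. Compounds were applied for 2 hr at 37 C to HCT-116 wild-type cells seeded the day before.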

[14] = qHTS assay to identify small molecule HDAC inhibitors - cell viability counter screen (AID 1259365)
How it was run: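 Counter screen in wild-type HCT-116 cells: compounds dissolved in DMSO are pin-transferred onto overnight-plated cells and left 2hr at 37C. ATP-based CellTiter-Glo luminescence then measures viable cells.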

[15] = qHTS assay to identify small molecule agonists of the sonic hedgehog signaling (Shh) pathway - cell viability counter screen (AID 1259366); also: nearly all actives have a fitted effect of over 50% in size; also: potency is read from the fitted curve at half-maximal effect
How it was run: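 Cells are plated at 2,000 per well and left 4hr at 37C, 5% CO2 before compound addition. After 23hr of treatment, CellTiter-Fluor reagent is added for 1hr at 37C and fluorescence is measured.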

[16] = qHTS assay to identify small molecule antagonists of the sonic hedgehog signaling (Shh) pathway - cell viability counter screen (AID 1259367); also: nearly all actives have a fitted effect of over 55% in size; also: potency is read from the fitted curve at half-maximal effect
How it was run: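 Tox21 library chemicals were tested on a Gli1-Luc NIH/3T3 clone (2,000 cells/well) stimulated by conditioned medium; viability was quantified as fluorescence from CellTiter-Fluor reagent added at 23 hr.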

[17] = qHTS assay to identify small molecule agonists of the sonic hedgehog signaling (Shh) pathway (AID 1259368; calls by dose curve;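 also: NIH/3T3-derived 3T3Gli1-Luc cells carrying a stable Gli1-driven firefly luciferase reporter; series mostly up to about 92 µM; nearly all actives have a fitted effect of over 15% in size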)
How it was run: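 Luminescence was read after 30 min at room temperature with luciferase reagent. Before that, 3T3Gli1-Luc cells (NIH/3T3 clone, stable Gli1-Luc reporter; 2,000/well) were exposed to compounds for 24 hr at 37C, 5% CO2, compounds being added 4 hr post-plating.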

[18] = qHTS RealTime-Glo MT Cell Viability Assay in HEK293 cells - 24 hour (AID 1224886); also: nearly all actives have a fitted effect of over 50% in size; also: potency is read from the fitted curve at half-maximal effect
How it was run: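 Luminescence generated by NanoLuc from substrate produced by living HEK293 cells served as the viability signal. Each value reflects the reading at its stated time point during continuous 40 h compound exposure at 37 C.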

Estrogen receptor (Homo sapiens), sequence (P03372 whole entry, looked up): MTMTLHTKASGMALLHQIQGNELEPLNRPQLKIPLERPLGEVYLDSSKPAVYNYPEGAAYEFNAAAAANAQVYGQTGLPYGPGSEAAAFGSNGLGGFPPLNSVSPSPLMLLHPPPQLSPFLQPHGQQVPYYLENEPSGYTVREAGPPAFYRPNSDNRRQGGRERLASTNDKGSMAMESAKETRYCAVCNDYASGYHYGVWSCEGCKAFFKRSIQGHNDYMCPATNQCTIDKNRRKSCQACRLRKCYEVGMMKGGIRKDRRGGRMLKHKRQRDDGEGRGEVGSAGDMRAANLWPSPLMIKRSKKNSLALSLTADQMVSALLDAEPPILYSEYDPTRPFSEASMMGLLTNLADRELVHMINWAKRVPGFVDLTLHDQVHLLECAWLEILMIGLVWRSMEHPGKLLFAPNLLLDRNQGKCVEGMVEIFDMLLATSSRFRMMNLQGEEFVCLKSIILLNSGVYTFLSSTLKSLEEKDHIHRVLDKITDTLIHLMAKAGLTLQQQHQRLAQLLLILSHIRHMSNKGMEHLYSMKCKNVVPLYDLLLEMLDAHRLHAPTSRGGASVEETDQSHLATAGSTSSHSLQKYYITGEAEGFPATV

SMILES | Potency [1] | Potency [2] | Potency [3] | Potency [4] | Potency [5] | Potency [6] | Potency [7] | Potency [8] | Potency [9] | Potency [10] | Potency [11] | Potency [12] | Potency [13] | Potency [14] | Potency [15] | Potency [16] | Potency [17] | Potency [18]
Oc1ccc(Cl)c(Cl)c1 | inactive | inactive | inactive | inactive | inactive | inactive | inactive | inactive | inactive | inactive | inactive | inactive | inactive | inactive | inactive | inactive | inactive | –
CN1CCc2cc3c(cc2C1O)OCO3 (stereo not given) | inactive | inactive | inactive | inactive | inactive | inactive | inactive | inactive | inactive | – | inactive | – | inactive | inactive | – | – | inactive | inactive
CCn1cc[n+](C)c1 (tested in a mixture with another compound) | inactive | inactive | inactive | inactive | inactive | inactive | inactive | inactive | inactive | inactive | inactive | – | – | inactive | inactive | inactive | inactive | inactive
CCCCCCCCCCCCCCn1cc[n+](C)c1 | 34.7 µM (active) and 38.5 µM (active) and inactive | inactive | 21.9 µM (active) and 24.3 µM (active) and inactive | 55 µM (active) and 54.4 µM (active) and inactive | 39 µM (active) and 54.4 µM (active) and inactive | – | – | inactive | 39 µM (active) and 48.5 µM (active) and inactive | inactive | 30.7 µM (active) and 34 µM (active) and inactive | 612 nM (active) and 761 nM (active) and inactive | inactive | inactive | 17.3 µM (active) and 24.1 µM (active) | 19.4 µM (active) and 27 µM (active) | inactive | 7.78 µM (active) and 8.62 µM (active)
CC(C)Br | inactive | inactive | inactive | inactive | inactive | – | inactive | – | inactive | inactive | inactive | inactive | inactive | inactive | inactive | inactive | inactive | inactive
Cc1ccc(C)c2ccccc12 | 38.9 µM (active) | inactive | inactive | inactive | inactive | – | – | inactive | inactive | inactive | inactive | – | inactive | inactive | inactive | inactive | inactive | inactive
ClC1=C(Cl)[C@]2(Cl)[C@H]3[C@H]([C@@H]4C=C[C@H]3C4)[C@@]1(Cl)C2(Cl)Cl | 54.9 µM (active) and 49 µM (active) | inactive | 54.9 µM (active) | 54.9 µM (active) | 49 µM (active) | 43.6 µM (active) and 38.9 µM (active) | 54.9 µM (active) and 49 µM (active) | inactive | 54.9 µM (active) | inactive | inactive | – | – | inactive | inactive | inactive | inactive | 43.6 µM (active)
CCC[CH2][Sn]([CH2]CCC)([O]C(C)=O)[O]C(C)=O | 0.392 µM (active) | inactive | 0.221 µM (active) | inactive | 0.554 µM (active) | – | 4.4 µM (active) | inactive | – | 0.692 µM (active) | 347 nM (active) | 617 nM (active) | – | inactive | 6.17 µM (active) | 27.6 µM (active) | inactive | 0.0879 µM (active)
